In PubChem BioAssay (NCATS) one finds Potency data, which are given here for 39 compounds.

Inconclusive results are not listed. A call without a number means that no potency is given here. Calls of active or inactive are those of the source. Calls come from the whole dose curve; tested in HEK293 reporter line.

This test in a line: qHTS for Inhibitors of the Functional Ribonucleoprotein Complex (vRNP) of Lassa (LASV) Arenavirus: LASV Primary Screen - GLuc reporter signal (AID 1347082). Note: nearly all actives have a fitted effect of over 60% in size. Conditions: LASV minigenome vRNP, Gaussia luciferase reporter; series mostly up to 57.5 µM.
As for `CCCc1nn(C)c2c(=O)[nH]c(-c3cc(S(=O)(=O)N4CCN(C)CC4)ccc3OCC)nc12`, the Potency entry was “inactive”.
Consider `CCCCC(O)/C=C(C)/C=C/C=C/C(=O)N1CCCC1=O` (centres undefined), for which the Potency entry is “inactive”.
For the compound `Cc1c(N(C)CS(=O)(=O)O)c(=O)n(-c2ccccc2)n1C`, the Potency result was “inactive”.
With `CCC1=C(C)CN(C(=O)NCCc2ccc(S(=O)(=O)NC(=O)NC3CCC(C)CC3)cc2)C1=O` (centres undefined), the Potency result is “inactive”.
The same measure for `Cc1ccc2ccc(Cl)cc2n1`: “inactive”.
With `CO[C@@]1(NC(=O)CSC[C@@H](N)C(=O)O)C(=O)N2C(C(=O)O)=C(CSc3nnnn3C)CS[C@@H]21`, the Potency result was “inactive”.
`Cc1ccc(S(=O)(=O)NC(=O)NC2CCCCCCC2)cc1`: the Potency entry is “inactive”.
In the case of `O=C1C(O)=C(O)C(=O)C(O)=C1O`, the Potency result is “inactive”.
Regarding `COc1cc(C=O)ccc1O`, the Potency entry is “inactive”.
Turning to `CC(O)C(=O)O` (centres undefined), the Potency result was “inactive”.
With `CCCCCCCCCCCC(=O)[O][Sn]([CH2]CCC)([CH2]CCC)[O]C(=O)CCCCCCCCCCC` the entry was “inactive”.
On to `Oc1ccccc1-c1nnco1`, for which the Potency result was “inactive”.
With `C[C@@H](O)[C@H]1C(=O)N2C(C(=O)O)=C(SCCN=CN)C[C@H]12` the entry was “inactive”; with `CC(=O)OCC(=O)[C@H]1CC[C@H]2[C@@H]3CCC4=CC(=O)CC[C@]4(C)[C@H]3CC[C@]12C`, “inactive”.
The same measure for `Cc1cccc(C)c1NC(=O)CC12CCCN1CCC2`: “inactive”; for `O=C(O)Cn1c(=O)n(Cc2ccc(Br)cc2F)c(=O)c2ccc(Cl)cc21`: “inactive”; for `O=C(O)CN1C(=O)c2cccc3cccc(c23)C1=O`: “inactive”.
The same measure for `Cc1ncc(CO)c(CO)c1O`: “inactive”; for `CN1CCN(C(=O)C2CCCCC2)CC1`: “inactive”.
As to `COC(=O)c1cccnc1`, the Potency entry was “inactive”.
In the case of `CC(=O)NCc1c(I)c(NC(C)=O)c(I)c(C(=O)O)c1I`, the Potency result was “inactive”.
For `Cc1ccccc1C(=O)N1CC/C(=N\OS(=O)(=O)O)c2ccc(Cl)cc21`, the Potency result is “inactive”.
For `Nc1ccc(C(=O)Oc2ccccc2)c(O)c1`, the Potency entry is “inactive”.
`COc1cnc(NS(=O)(=O)c2ccc(N)cc2)nc1`: the Potency result is “inactive”.
For `CO[C@@]1(NC(=O)Cc2cccs2)C(=O)N2C(C(=O)O)=C(COC(N)=O)CS[C@@H]21`, the Potency entry is “inactive”.
Regarding `O=C(CCCl)NCCc1ccccc1`, the Potency entry was “inactive”.
On to `CCOc1cc(OCC)c(C(=O)CCC(=O)O)cc1OCC`, for which the Potency entry is “inactive”.
On to `CC1COc2c(N3CCN(C)CC3)c(F)cc3c(=O)c(C(=O)O)cn1c23` (centres undefined), for which the Potency result was “inactive”.
With `CC(CN(C)C)C(C)(O)Cc1ccc(Cl)cc1` (centres undefined) the entry was “inactive”; with `CCn1cc(C(=O)O)c(=O)c2cnc(N3CCNCC3)nc21`, “inactive”; with `Cc1oc(=O)oc1CN1CCN(c2cc3c(cc2F)c(=O)c(C(=O)O)c2n3C(C)S2)CC1` (centres undefined), “inactive”.
The same measure for `Cc1ccsc1/C=C/C1=NCCCN1C`: “inactive”.
Consider `COc1ccc2c(c1)c(CC(=O)OC/C=C(\C)CC/C=C(\C)CCC=C(C)C)c(C)n2C(=O)c1ccc(Cl)cc1`, for which the Potency entry was “inactive”.
The same measure for `O=C(Oc1ccccc1C(=O)O)c1ccccc1O`: “inactive”.
For `COc1ccc(S(=O)(=O)Nc2nnc(CC(C)C)s2)cc1`, the Potency result was “inactive”.
With `CC(C)(Sc1cc(C(C)(C)C)c(O)c(C(C)(C)C)c1)Sc1cc(C(C)(C)C)c(O)c(C(C)(C)C)c1`, the Potency result was “inactive”.
Turning to `COc1c(N2C[C@@H]3CCCN[C@@H]3C2)c(F)cc2c(=O)c(C(=O)O)cn(C3CC3)c12`, the Potency result was “inactive”.
The same measure for `C#CCN[C@@H]1CCc2ccccc21`: “inactive”; for `C[C@@H]1CCC[C@H](C)N1`: “inactive”.
